Measurements reported in article PMC11062922 (Nature Chemical Biology, 2023).
Like-named read-outs stand apart in the source and are kept apart here.

Assays:
PRKD3 = conditions: read-out: apparent Kd, n = 1
Q6ZSR9 = Q6ZSR9 (human, UniProt Q6ZSR9); conditions: read-out: apparent Kd, n = 1
Sequence of Q6ZSR9 (Q6ZSR9 whole entry, looked up): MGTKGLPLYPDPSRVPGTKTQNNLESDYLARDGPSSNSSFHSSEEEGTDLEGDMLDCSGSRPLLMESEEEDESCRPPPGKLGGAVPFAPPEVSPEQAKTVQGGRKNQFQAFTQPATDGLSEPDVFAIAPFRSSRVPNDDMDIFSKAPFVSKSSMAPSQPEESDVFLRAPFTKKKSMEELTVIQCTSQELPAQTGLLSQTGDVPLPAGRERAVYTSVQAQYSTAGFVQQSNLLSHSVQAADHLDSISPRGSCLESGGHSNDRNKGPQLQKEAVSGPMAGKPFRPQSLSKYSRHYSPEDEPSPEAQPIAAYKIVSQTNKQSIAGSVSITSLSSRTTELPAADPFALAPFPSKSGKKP

Lestaurtinib
potency estimated from few doses (PRKD3; compound concentrations:100 nM and 1000 nM (sheet 'Lestaurtinib' of Supplementary Table 1),run:Lestaurtinib_02766_R2,Plate:MR027): 74.6 nM | potency estimated from few doses (PRKD3; compound concentrations:100 nM and 1000 nM (sheet 'Lestaurtinib' of Supplementary Table 1),run:Lestaurtinib_02768_R3,Plate:MR028): 59.1 nM | potency estimated from few doses (PRKD3; compound concentrations:100 nM and 1000 nM (sheet 'Lestaurtinib' of Supplementary Table 1),run:Lestaurtinib_02795_R2,Plate:MR022): 79.8 nM | potency estimated from few doses (PRKD3; compound concentrations:100 nM and 1000 nM (sheet 'Lestaurtinib' of Supplementary Table 1),run:Lestaurtinib_02802_R1,Plate:MR029): 83.1 nM | potency estimated from few doses (PRKD3; compound concentrations:100 nM and 1000 nM (sheet 'Lestaurtinib' of Supplementary Table 1),run:Lestaurtinib_02802_R3,Plate:MR029): 82.7 nM | potency estimated from few doses (PRKD3; compound concentrations:100 nM and 1000 nM (sheet 'Lestaurtinib' of Supplementary Table 1),run:Lestaurtinib_02896_R1,Plate:MR030): 61.8 nM | potency estimated from few doses (PRKD3; compound concentrations:100 nM and 1000 nM (sheet 'Lestaurtinib' of Supplementary Table 1),run:Lestaurtinib_02896_R2,Plate:MR030): 80.6 nM | potency estimated from few doses (PRKD3; compound concentrations:100 nM and 1000 nM (sheet 'Lestaurtinib' of Supplementary Table 1),run:Lestaurtinib_02896_R3,Plate:MR030): 92.2 nM | potency estimated from few doses (PRKD3; compound concentrations:100 nM and 1000 nM (sheet 'Lestaurtinib' of Supplementary Table 1),run:Lestaurtinib_03172_R3,Plate:MR031): 90.1 nM | potency estimated from few doses (PRKD3; compound concentrations:100 nM and 1000 nM (sheet 'Lestaurtinib' of Supplementary Table 1),run:Lestaurtinib_03252_R1,Plate:MR032): 43.4 nM | potency estimated from few doses (PRKD3; compound concentrations:100 nM and 1000 nM (sheet 'Lestaurtinib' of Supplementary Table 1),run:Lestaurtinib_03252_R2,Plate:MR032): 30.6 nM | potency estimated from few doses (PRKD3; compound concentrations:100 nM and 1000 nM (sheet 'Lestaurtinib' of Supplementary Table 1),run:Lestaurtinib_03260_R2,Plate:MR033): 96.7 nM | potency estimated from few doses (PRKD3; compound concentrations:100 nM and 1000 nM (sheet 'Lestaurtinib' of Supplementary Table 1),run:Lestaurtinib_03260_R3,Plate:MR033): 91.2 nM | potency estimated from few doses (Q6ZSR9; compound concentrations:100 nM and 1000 nM (sheet 'Lestaurtinib' of Supplementary Table 1),run:Lestaurtinib_02339_R1,Plate:MR001): 78.9 nM | potency estimated from few doses (Q6ZSR9; compound concentrations:100 nM and 1000 nM (sheet 'Lestaurtinib' of Supplementary Table 1),run:Lestaurtinib_02339_R3,Plate:MR001): 48.8 nM | potency estimated from few doses (Q6ZSR9; compound concentrations:100 nM and 1000 nM (sheet 'Lestaurtinib' of Supplementary Table 1),run:Lestaurtinib_02364_R1,Plate:MR002): 68.5 nM | potency estimated from few doses (Q6ZSR9; compound concentrations:100 nM and 1000 nM (sheet 'Lestaurtinib' of Supplementary Table 1),run:Lestaurtinib_02364_R2,Plate:MR002): 68.1 nM | potency estimated from few doses (Q6ZSR9; compound concentrations:100 nM and 1000 nM (sheet 'Lestaurtinib' of Supplementary Table 1),run:Lestaurtinib_02364_R3,Plate:MR002): 78.6 nM | potency estimated from few doses (Q6ZSR9; compound concentrations:100 nM and 1000 nM (sheet 'Lestaurtinib' of Supplementary Table 1),run:Lestaurtinib_02367_R1,Plate:MR003): 62.7 nM | potency estimated from few doses (Q6ZSR9; compound concentrations:100 nM and 1000 nM (sheet 'Lestaurtinib' of Supplementary Table 1),run:Lestaurtinib_02367_R2,Plate:MR003): 66.7 nM | potency estimated from few doses (Q6ZSR9; compound concentrations:100 nM and 1000 nM (sheet 'Lestaurtinib' of Supplementary Table 1),run:Lestaurtinib_02367_R3,Plate:MR003): 78.8 nM | potency estimated from few doses (Q6ZSR9; compound concentrations:100 nM and 1000 nM (sheet 'Lestaurtinib' of Supplementary Table 1),run:Lestaurtinib_02381_R1,Plate:MR004): 69.4 nM | potency estimated from few doses (Q6ZSR9; compound concentrations:100 nM and 1000 nM (sheet 'Lestaurtinib' of Supplementary Table 1),run:Lestaurtinib_02381_R2,Plate:MR004): 64.6 nM | potency estimated from few doses (Q6ZSR9; compound concentrations:100 nM and 1000 nM (sheet 'Lestaurtinib' of Supplementary Table 1),run:Lestaurtinib_02407_R1,Plate:MR005): 62.3 nM | potency estimated from few doses (Q6ZSR9; compound concentrations:100 nM and 1000 nM (sheet 'Lestaurtinib' of Supplementary Table 1),run:Lestaurtinib_02407_R2,Plate:MR005): 71.9 nM | potency estimated from few doses (Q6ZSR9; compound concentrations:100 nM and 1000 nM (sheet 'Lestaurtinib' of Supplementary Table 1),run:Lestaurtinib_02407_R3,Plate:MR005): 68.5 nM | potency estimated from few doses (Q6ZSR9; compound concentrations:100 nM and 1000 nM (sheet 'Lestaurtinib' of Supplementary Table 1),run:Lestaurtinib_02422_R1,Plate:MR006): 72.4 nM | potency estimated from few doses (Q6ZSR9; compound concentrations:100 nM and 1000 nM (sheet 'Lestaurtinib' of Supplementary Table 1),run:Lestaurtinib_02422_R2,Plate:MR006): 20.6 nM | potency estimated from few doses (Q6ZSR9; compound concentrations:100 nM and 1000 nM (sheet 'Lestaurtinib' of Supplementary Table 1),run:Lestaurtinib_02437_R2,Plate:MR007): 55.6 nM | potency estimated from few doses (Q6ZSR9; compound concentrations:100 nM and 1000 nM (sheet 'Lestaurtinib' of Supplementary Table 1),run:Lestaurtinib_02437_R3,Plate:MR007): 9.66 nM | potency estimated from few doses (Q6ZSR9; compound concentrations:100 nM and 1000 nM (sheet 'Lestaurtinib' of Supplementary Table 1),run:Lestaurtinib_02438_R3,Plate:MR008): 74.8 nM | potency estimated from few doses (Q6ZSR9; compound concentrations:100 nM and 1000 nM (sheet 'Lestaurtinib' of Supplementary Table 1),run:Lestaurtinib_02443_R1,Plate:MR009): 51.6 nM | potency estimated from few doses (Q6ZSR9; compound concentrations:100 nM and 1000 nM (sheet 'Lestaurtinib' of Supplementary Table 1),run:Lestaurtinib_02443_R2,Plate:MR009): 62.7 nM | potency estimated from few doses (Q6ZSR9; compound concentrations:100 nM and 1000 nM (sheet 'Lestaurtinib' of Supplementary Table 1),run:Lestaurtinib_02443_R3,Plate:MR009): 77.8 nM | potency estimated from few doses (Q6ZSR9; compound concentrations:100 nM and 1000 nM (sheet 'Lestaurtinib' of Supplementary Table 1),run:Lestaurtinib_02473_R1,Plate:MR010): 78.4 nM | potency estimated from few doses (Q6ZSR9; compound concentrations:100 nM and 1000 nM (sheet 'Lestaurtinib' of Supplementary Table 1),run:Lestaurtinib_02473_R2,Plate:MR010): 61 nM | potency estimated from few doses (Q6ZSR9; compound concentrations:100 nM and 1000 nM (sheet 'Lestaurtinib' of Supplementary Table 1),run:Lestaurtinib_02473_R3,Plate:MR010): 35.7 nM | potency estimated from few doses (Q6ZSR9; compound concentrations:100 nM and 1000 nM (sheet 'Lestaurtinib' of Supplementary Table 1),run:Lestaurtinib_02482_R2,Plate:MR011): 76.6 nM | potency estimated from few doses (Q6ZSR9; compound concentrations:100 nM and 1000 nM (sheet 'Lestaurtinib' of Supplementary Table 1),run:Lestaurtinib_02482_R3,Plate:MR011): 65.6 nM | potency estimated from few doses (Q6ZSR9; compound concentrations:100 nM and 1000 nM (sheet 'Lestaurtinib' of Supplementary Table 1),run:Lestaurtinib_02487_R1,Plate:MR012): 71.7 nM | potency estimated from few doses (Q6ZSR9; compound concentrations:100 nM and 1000 nM (sheet 'Lestaurtinib' of Supplementary Table 1),run:Lestaurtinib_02487_R2,Plate:MR012): 66.6 nM | potency estimated from few doses (Q6ZSR9; compound concentrations:100 nM and 1000 nM (sheet 'Lestaurtinib' of Supplementary Table 1),run:Lestaurtinib_02487_R3,Plate:MR012): 81.2 nM
